# Measured values reported in PubChem BioAssay.
# The source made the active and inactive calls. Rule as the data show it, unless noted: active = inhibition above about 80%; inactive = the rest.
# Legend:
# [1] = growth inhibition, single agent or in combination, cell-based, chromothripsis tumors, cisplatin or BGB combos (AID 1671449); details: LFS_MB_P medulloblastoma cells;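 also: cells exposed for 96 hours; 0% = vehicle DMSO and 100% = killing by high DMSO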
# [2] = growth inhibition, single agent and combos, cell-based, chromothripsis tumors, cisplatin or BGB combos (AID 1671450); details: HDN33 neuroblastoma cells, stronger effect = higher value;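 also: cells exposed to compound for four days; 0% = vehicle DMSO and 100% = cell killing by high DMSO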
# [3] = growth inhibition, single agents and combos, ICB984, cell-based, cisplatin or BGB combos, synergistic combos for chromothripsis tumors (AID 1671451; call rule not given here;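 also: cells exposed for 96 hours before readout; 0% = vehicle DMSO and 100% = killing by high DMSO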); details: ICB984 medulloblastoma cells, drug combinations, stronger effect = higher value
# [4] = growth inhibition, single agents and combos, LFS_MB_1R, cell-based, cisplatin or BGB combos, synergistic combos for chromothripsis tumors (AID 1671452); details: LFS_MB_1R medulloblastoma cells, stronger effect = higher value;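 also: cells exposed for 96 hours before readout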
# [5] = growth inhibition, single agents and combos, HTB85, cell-based, BGB or cisplatin IC20 combos, synergistic combos for chromothripsis tumors (AID 1671453); details: HTB85 osteosarcoma cells, drug combinations, stronger effect = higher value;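 also: cells exposed for 96 hours before readout; 0% = vehicle DMSO and 100% = high DMSO killing control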
# [6] = growth inhibition, single agents and combos, CRL2098, cell-based, BGB or cisplatin IC20 combos, synergistic combos for chromothripsis tumors (AID 1671454); details: CRL2098 osteosarcoma cells, drug combinations, stronger effect = higher value;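 also: cells exposed for 96 h before readout; 0% = vehicle DMSO and 100% = killing by high DMSO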
# [7] = growth inhibition, single agents and combos, HD-MB03, cell-based, BGB or cisplatin IC20 combos, synergistic combos for chromothripsis tumors (AID 1671455; in the data active = inhibition above about 83%;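 also: 0% = vehicle DMSO and 100% = high DMSO as cytotoxic control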); details: HD-MB03 medulloblastoma cells, stronger effect = higher value
# [8] = growth inhibition, single agents and combos, UWB1.289, cell-based, BGB or cisplatin combos, synergistic combos for chromothripsis tumors (AID 1671456); details: UWB1.289 ovarian carcinoma cells, stronger effect = higher value;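 also: cells exposed to compound for four days; 0% = vehicle DMSO and 100% = killing by high DMSO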
# [9] = growth inhibition, single agents and combos, LFS_MB_2R, cell-based, cisplatin combos, synergistic combos for chromothripsis tumors (AID 1671457); details: LFS_MB_2R medulloblastoma cells, stronger effect = higher value;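 also: cells exposed to compound for four days before readout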
# [10] = growth inhibition, MDA-MB-436, cell-based, BGB or cisplatin combos, synergistic combos for chromothripsis tumors (AID 1671458; call rule not given here;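 also: cells exposed for 96 hours; 0% = vehicle DMSO and 100% = killing by high DMSO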); details: MDA-MB-436 breast carcinoma growth inhibition, drug combinations, stronger effect = higher value
# [11] = UWB1.289_BRCA1 ovarian cancer growth, cell-based, BGB or cisplatin combinations (AID 1671459); details: UWB1.289 BRCA1 ovarian carcinoma, drug combinations, stronger effect = higher value
# [12] = drug combination toxicity in non-malignant astrocytes – cell-based, BGB or cisplatin IC20 combos, cytotoxicity control for chromothriptic childhood tumor combination screen (AID 1671460); details: Human astrocytes, viability inhibition, drug combinations, at 0.5 µM, stronger effect = higher value;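 also: cells exposed to compounds for 96 hours before viability readout; 0% = vehicle and 100% = killing control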
# [13] = BT084 cell growth, single and combined drugs, ICGC_MB145, cisplatin and BGB IC40 combos (AID 1671461); details: BT084 medulloblastoma cells, drug combinations, stronger effect = higher value;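 also: cells exposed to drugs for 96 hours; 0% = vehicle DMSO and 100% = high DMSO full killing control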
# [14] = RCMB18 cell growth, single agent and combined, cisplatin and BGB IC40 combos (AID 1671462); details: RCMB18 medulloblastoma cells, stronger effect = higher value;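 also: cells exposed to compound for four days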
# [15] = CRL1545 cell growth, single agent and combined, cisplatin and BGB IC20 combos (AID 1671464); details: CRL1545 osteosarcoma cells, stronger effect = higher value;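 also: cells exposed to compound for 96 hours before readout; 0% = vehicle DMSO and 100% = high DMSO killing control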
# [16] = at 0.5 µM, stronger effect = higher value
# [17] = measured here: combination with BGB IC20, at 0.005 µM
# [18] = measured here: combination with BGB IC40, at 0.005 µM
# [19] = measured here: combination with BGB IC40, at 0.05 µM
# [20] = measured here: combination with cisplatin, at 0.5 µM, stronger effect = higher value
# [21] = measured here: combination with cisplatin, at 5 µM, stronger effect = higher value
# [22] = measured here: with BGB IC20 combination, at 0.5 µM
# [23] = measured here: with cisplatin IC20 combination, at 0.5 µM
# [24] = measured here: 5 uM single agent, at 5 µM
# [25] = measured here: combination with cisplatin, at 0.5 µM
# [26] = measured here: combination with cisplatin, at 5 µM
# [27] = measured here: with BGB IC20, at 0.5 µM
# [28] = measured here: with BGB IC20, at 5 µM
# [29] = measured here: with cisplatin IC20, at 0.5 µM
# [30] = measured here: with cisplatin IC20, at 5 µM
# [31] = measured here: combination with BGB at IC20, at 0.5 µM
# [32] = measured here: combination with cisplatin at IC20, at 0.5 µM
# [33] = measured here: combo with BGB at IC20, at 0.5 µM
# [34] = measured here: combo with cisplatin at IC20, at 0.5 µM
# [35] = measured here: inhibition with BGB combination, at 0.05 µM
# [36] = measured here: inhibition with cisplatin combination, at 0.05 µM
# [37] = measured here: BGB combination, at 0.5 µM
# [38] = measured here: BGB combination, at 5 µM
# [39] = measured here: cisplatin combination, at 0.5 µM
# [40] = measured here: cisplatin combination, at 5 µM
# [41] = BGB combination, concentration series, at 5 µM
# [42] = cisplatin combination, concentration series, at 5 µM
# [43] = measured here: combo with BGB IC20
# [44] = measured here: combo with cisplatin IC20
# [45] = cisplatin combination, at 0.5 µM
# [46] = measured here: BGB IC40 combination 0.05 uM, at 0.05 µM
# [47] = measured here: BGB IC40 combination, at 0.05 µM
structure (smiles),measurement,setting,value
Nc1nc(NC2CC2)cc(-c2cccc(Cl)c2Cl)n1,inhibition,[1]; [16],-24.4% (inactive)
same,inhibition,[1]; [17],6.42%
same,inhibition,[1]; [18],-13.3%
same,inhibition,[1]; [19],-3.68%
same,inhibition,[1]; [20],-27.2%
same,inhibition,[1]; [21],-1.92%
same,inhibition,"[2]; BGB combo, at 5 µM",4.24%
same,inhibition,[2]; at 0.5 µM,-22.2% (inactive)
same,inhibition,"[2]; cisplatin combo, at 5 µM",-25.5%
same,inhibition,[2]; [22],-14.4%
same,inhibition,[2]; [23],-33.4%
same,inhibition,"[2]; single agent, at 5 µM",1.5%
same,inhibition,"[3]; BGB IC20 combo, at 0.005 µM",-16.3%
same,inhibition,"[3]; BGB IC40 combo, at 0.005 µM",-42.9%
same,inhibition,"[3]; BGB IC40 combo, at 0.05 µM",-23.9%
same,inhibition,[3]; at 0.5 µM,-15.4% (inactive)
same,inhibition,"[3]; cisplatin combo, at 0.05 µM",-28.8%
same,inhibition,"[3]; cisplatin combo, at 0.5 µM",-25.9%
same,inhibition,"[3]; cisplatin combo, at 5 µM",-24%
same,inhibition,[3]; [24],-4.67%
same,inhibition,[4]; at 0.5 µM,-47.5% (inactive)
same,inhibition,[4]; [19],-29.4%
same,inhibition,[4]; [25],-115%
same,inhibition,[4]; [26],-60.1%
same,inhibition,[5]; at 0.5 µM,-20.9% (inactive)
same,inhibition,[5]; [27],-3.53%
same,inhibition,[5]; [28],-8.44%
same,inhibition,[5]; [29],-38.1%
same,inhibition,[5]; [30],-21.3%
same,inhibition,"[5]; single agent, at 5 µM",3.83%
same,inhibition,[6]; at 0.5 µM,-50% (inactive)
same,inhibition,[6]; [31],-42.1%
same,inhibition,[6]; [32],-36.5%
same,inhibition,[7]; at 0.5 µM,-12.4% (inactive)
same,inhibition,[7]; [33],-17%
same,inhibition,[7]; [34],-8.02%
same,inhibition,[8]; at 0.5 µM,-15.7% (inactive)
same,inhibition,[8]; [35],-10.8%
same,inhibition,[8]; [36],-19.7%
same,inhibition,[9]; at 0.5 µM,-12.8% (inactive)
same,inhibition,[9]; [25],-18%
same,inhibition,[9]; [26],18.1%
same,inhibition,[10]; at 0.5 µM,-5.02% (inactive)
same,inhibition,[10]; [37],-1.67%
same,inhibition,[10]; [38],10.3%
same,inhibition,[10]; [39],-5.74%
same,inhibition,[10]; [40],15.8%
same,inhibition,[11]; [41],9.28%
same,inhibition,[11]; at 0.5 µM,-9.72% (inactive)
same,inhibition,[11]; [42],10.7%
same,inhibition,[12],-2.78% (inactive)
same,inhibition,[12]; [43],-4.24%
same,inhibition,[12]; [44],6.45%
same,inhibition,[13]; at 0.5 µM,-9.21% (inactive)
same,inhibition,[13]; [45],-6.21%
same,inhibition,"[13]; cisplatin combination, at 5 µM",-20.8%
same,inhibition,[13]; [46],-10.7%
same,inhibition,"[13]; single agent, at 5 µM",-6.16%
same,inhibition,[14]; at 0.5 µM,-8.4% (inactive)
same,inhibition,"[14]; cisplatin combo, at 5 µM",-0.639%
same,inhibition,[14]; [47],-3.5%
same,inhibition,[14]; [25],-22.4%
same,inhibition,"[14]; single agent, at 5 µM",-28.4%
same,inhibition,[15]; at 0.5 µM,-36.8% (inactive)
same,inhibition,[15]; [22],-16.7%
same,inhibition,[15]; [23],-46.8%
same,inhibition,"[15]; single agent, at 0.05 µM",-25%
same,inhibition,"[15]; single agent, at 5 µM",-32.6%
N#Cc1ccc(OC2CCC(NC(=O)CCSc3nc4ccccc4c(=O)[nH]3)CC2)cc1 (stereo unspecified),inhibition,[1]; [16],-11.7% (inactive)
same,inhibition,[1]; [17],-15.6%
same,inhibition,[1]; [18],-25.5%
same,inhibition,[1]; [19],-19.3%
same,inhibition,[1]; [20],-29.6%
same,inhibition,[1]; [21],-57.3%
same,inhibition,"[2]; BGB combo, at 5 µM",8.7%
same,inhibition,[2]; at 0.5 µM,15.1% (inactive)
same,inhibition,"[2]; cisplatin combo, at 5 µM",37.4%
same,inhibition,[2]; [22],12.5%
same,inhibition,[2]; [23],15.6%
same,inhibition,"[2]; single agent, at 5 µM",35.9%
same,inhibition,"[3]; BGB IC20 combo, at 0.005 µM",-4.21%
same,inhibition,"[3]; BGB IC40 combo, at 0.005 µM",-8.75%
same,inhibition,"[3]; BGB IC40 combo, at 0.05 µM",7.9%
same,inhibition,[3]; at 0.5 µM,-30.9% (inactive)
same,inhibition,"[3]; cisplatin combo, at 0.05 µM",4.58%
same,inhibition,"[3]; cisplatin combo, at 0.5 µM",-24.9%
same,inhibition,"[3]; cisplatin combo, at 5 µM",-26.6%
same,inhibition,[3]; [24],2.34%
same,inhibition,[4]; at 0.5 µM,-15.5% (inactive)
same,inhibition,[4]; [19],-12.5%
same,inhibition,[4]; [25],-1.66%
same,inhibition,[4]; [26],-48.1%
same,inhibition,[5]; at 0.5 µM,8.65% (inactive)
same,inhibition,[5]; [27],1.42%
same,inhibition,[5]; [28],-9.23%
same,inhibition,[5]; [29],9.73%
same,inhibition,[5]; [30],-13.4%
same,inhibition,"[5]; single agent, at 5 µM",12.3%
same,inhibition,[6]; at 0.5 µM,-13.9% (inactive)
same,inhibition,[6]; [31],25.6%
same,inhibition,[6]; [32],-58.5%
same,inhibition,[7]; at 0.5 µM,5.55% (inactive)
same,inhibition,[7]; [33],2.46%
same,inhibition,[7]; [34],7.46%
same,inhibition,[8]; at 0.5 µM,13.3% (inactive)
same,inhibition,[8]; [35],-10.8%
same,inhibition,[8]; [36],9.73%
same,inhibition,[9]; at 0.5 µM,-13.3% (inactive)
same,inhibition,[9]; [25],-14.4%
same,inhibition,[9]; [26],-3.9%
same,inhibition,[10]; at 0.5 µM,3.61% (inactive)
same,inhibition,[10]; [37],-7.72%
same,inhibition,[10]; [38],-9.87%
same,inhibition,[10]; [39],1.31%
same,inhibition,[10]; [40],0.512%
same,inhibition,[11]; [41],24.2%
same,inhibition,[11]; at 0.5 µM,9.54% (inactive)
same,inhibition,[11]; [42],-12.4%
same,inhibition,[12],37.4% (inactive)
same,inhibition,[12]; [43],26.2%
same,inhibition,[12]; [44],40.6%
same,inhibition,[13]; at 0.5 µM,0.647% (inactive)
same,inhibition,[13]; [45],-17.2%
same,inhibition,"[13]; cisplatin combination, at 5 µM",-3.13%
same,inhibition,[13]; [46],-41.1%
same,inhibition,"[13]; single agent, at 5 µM",-16.5%
same,inhibition,[14]; at 0.5 µM,7.33% (inactive)
same,inhibition,"[14]; cisplatin combo, at 5 µM",-24.6%
same,inhibition,[14]; [47],-11.2%
same,inhibition,[14]; [25],27.6%
same,inhibition,"[14]; single agent, at 5 µM",-12.9%
same,inhibition,[15]; at 0.5 µM,-30% (inactive)
same,inhibition,[15]; [22],-19.6%
same,inhibition,[15]; [23],-37.4%
same,inhibition,"[15]; single agent, at 0.05 µM",34.4%
same,inhibition,"[15]; single agent, at 5 µM",4.49%
